# Source: paper PMC7826789 (International Journal of Molecular Sciences, 2021)
# Tests used:
# Conditions in all cases: Compound Concentration (nM):1000
# [1] = tested on: T1, SIK
# T1 construct: gene SIK1
# [2] = tested on: SLK
# [3] = tested on: T2, SNARK
# T2 construct: gene NUAK2
# [4] = tested on: SNRK
# [5] = tested on: SRC
# [6] = tested on: SRMS
# [7] = tested on: SRPK1
# [8] = tested on: SRPK2
# [9] = tested on: SRPK3
# [10] = tested on: STK16
# [11] = tested on: STK33
# [12] = tested on: STK35
# [13] = tested on: STK36
# [14] = tested on: STK39
# [15] = tested on: SYK
# [16] = tested on: SgK110
# [17] = tested on: T3, TAK1
# T3 construct: gene MAP3K7
# [18] = tested on: TAOK1
# [19] = tested on: TAOK2
# [20] = tested on: TAOK3
# 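Also: KINOMEscan scanMAX binding as percent activity remaining versus control; lower means stronger binding.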
Structure (SMILES),Percent Control [1] [%],Percent Control [2] [%],Percent Control [3] [%],Percent Control [4] [%],Percent Control [5] [%],Percent Control [6] [%],Percent Control [7] [%],Percent Control [8] [%],Percent Control [9] [%],Percent Control [10] [%],Percent Control [11] [%],Percent Control [12] [%],Percent Control [13] [%],Percent Control [14] [%],Percent Control [15] [%],Percent Control [16] [%],Percent Control [17] [%],Percent Control [18] [%],Percent Control [19] [%],Percent Control [20] [%]
COc1cc(N2CCN(C(C)C)CC2)ccc1Nc1nc(Nc2ccc(F)cc2C(=O)NC[C@@H](O)CO)c2cc[nH]c2n1 [GSK1392956A],100,100,66,87,100,100,99,99,100,85,1.5,100,100,65,92,100,100,67,100,100
CC1=C(C(=O)Nc2ccc3[nH]ncc3c2)C(c2ccc3ccccc3c2)CC(=O)N1 (stereo not shown) [GSK270822A],100,83,7.1,95,74,100,85,100,100,88,95,99,100,71,74,100,81,76,96,93
COc1cc(C)c(N(C)C(=O)CN(C)C)cc1Nc1nc(Nc2cccc(F)c2C(N)=O)c2cc[nH]c2n1 [GSK2219385],100,100,100,76,100,100,90,100,100,83,91,98,100,81,100,100,93,100,100,100
C[C@@H](Oc1cc(-n2cnc3ccc(OC4CCN(C)CC4)cc32)sc1C(N)=O)c1ccccc1Cl [GSK579289A],100,7.9,1,59,100,94,92,86,100,69,100,82,76,83,100,100,38,75,96,79
COc1ccc2c(-c3ccnc(Nc4cccc(OC(F)(F)F)c4)n3)cnn2n1 [GW810372X],100,100,73,98,100,99,88,87,92,9.4,90,100,100,86,83,100,95,73,98,100
CN(C)c1cc2c(Nc3ccc4c(cnn4Cc4ccccc4)c3)ncnc2cn1 [GW282974X],29,81,100,88,100,74,82,100,97,88,84,100,100,95,100,100,93,92,86,100
COc1cccc(-c2c[nH]c3c(N/N=C/c4ccncc4)ncnc23)c1 [GW814408X],92,76,56,100,27,100,38,100,60,65,84,100,11,100,72,87,100,11,51,32
O=C1Nc2ccc(C(=O)c3ccco3)cc2C1=Cc1cc(Cl)c(O)c(Cl)c1 [GW406108X],93,100,79,100,100,89,88,100,100,60,86,100,87,81,100,100,30,40,100,85
CCS(=O)(=O)c1ccc(OC)c(Nc2ncc(-c3cccc(OC)c3)o2)c1 [GW580509X],97,100,96,100,26,54,96,100,100,37,100,100,100,100,96,100,81,100,100,100
COc1cc2ncnc(Nc3ccc4c(cnn4Cc4ccccc4)c3)c2cc1OC.Cl [GW282449A],100,77,100,100,100,50,92,100,97,100,98,100,100,100,77,100,100,100,100,100
CCn1c(-c2nonc2N)nc2c(C#CC(C)(C)O)nc(OCCNC)cc21.Cl [GSK949675],89,100,41,100,100,100,84,100,100,100,100,100,100,98,100,100,85,72,92,90
C/C(Nc1ccc(S(N)(=O)=O)cc1)=C1/C(=O)Nc2ccccc21 [GW335962X],100,92,65,100,100,91,82,88,87,41,92,95,98,64,94,100,70,81,92,94
COc1ccc2[nH]c3c4[nH]c5ccc(OC)cc5c4c4c(c3c2c1)C(=O)NC4=O [GW296115X],67,96,59,56,87,100,86,94,100,74,33,80,70,100,73,100,20,100,96,96
CCc1ccc(Oc2nccc(-c3c(-c4ccc(F)cc4)ncn3C3CCNCC3)n2)cc1 [SB-242719],100,79,87,99,100,91,82,100,88,89,92,100,82,81,85,100,96,82,93,95
CC(C)COC(=O)c1ccc2c(c1)/C(=C/Nc1ccc(S(N)(=O)=O)cc1)C(=O)N2 [GW416981X],100,100,13,100,100,100,100,100,100,6.8,24,100,100,100,100,100,21,85,100,99
Cl.O=C(Nc1ccc(Oc2ccc3[nH]c(NC(=O)c4ccco4)nc3c2)cc1)Nc1cc(C(F)(F)F)ccc1F [GW683134A],100,40,100,95,96,100,100,100,84,92,9.8,81,100,100,100,100,9.1,100,97,100
COc1cc(/C=N/Nc2ncnc3[nH]ncc23)ccc1O [GW578748X],87,100,36,100,22,39,97,91,98,32,95,100,57,60,51,100,32,51,80,77
NS(=O)(=O)c1ccc(N/N=C2\C(=O)Nc3ccc(Cl)cc32)cc1 [GW280670X],100,100,91,100,100,100,97,100,88,84,95,100,100,100,98,100,81,95,100,100
COc1cccc(-n2ncc3c(N/N=C/c4ccncc4)ncnc32)c1 [GW784752X],100,100,100,100,54,99,94,100,99,82,100,100,96,100,79,100,97,39,97,91
COC(=O)Nc1nc2ccc(Oc3ccc(NC(=O)Nc4cc(C(F)(F)F)ccc4F)cc3)cc2s1.Cl [GW693917A],98,68,86,100,54,92,86,90,74,76,44,86,100,87,98,100,5.8,84,86,93
